High-throughput results (PubChem BioAssay)
Shown are actives, neighbours in structure and some others; about 3.8% of the full set was active somewhere.
Gli-Sufu antag = antagonists of Gli-Sufu signaling | Sufu-KO-LIGHT fibroblasts, Gli luciferase reporter luminescence | inhibition, % at 5 µM | 340,000 compounds, 0.74% hits;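 active = inhibition above about 55%, limit read from the data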;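 note: 0% = DMSO-treated cells and 100% = wells with medium but no cells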
Shn3 inh set2 = inhibitors of Schnurri-3 3'UTR reporter in osteoblasts. Clone20 osteoblast Shn3 3'UTR firefly luciferase, 24 h. inhibition, % at 12.5 µM. 360,000 compounds, 0.52% hits. AID 588674;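 active = mean inhibition of at least 75% with every replicate also reaching 75%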;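 note: 0% = median of neutral control wells and 100% = pilot-screen positive control compound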
Jurkat NFkB inh = lowers PMA/ionomycin-induced NF-kB signal in Jurkat cells | PMA/ionomycin-induced NF-kB luciferase reporter, luminescence | inhibition, % at 4 µM | 330,000 compounds, 0.53% hits | AID 435003; in the data active = inhibition above about 50%
697 NFkB inh = lowers PMA/ionomycin-induced NF-kB signal in 697 B cells. 697 B-cell NF-kB luciferase reporter, 16 h. inhibition, % at 4 µM. 330,000 compounds, 0.33% hits. AID 435022; in the data active = inhibition above about 35%
Mdm2-MdmX inh = inhibitors of human Mdm2/MdmX interaction; inhibition, % at 8 µM; O15151+Q00987; SaOS-2 split-luciferase Mdm2/MdmX complementation, luminescence; 330,000 compounds, 3% hits;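 active = inhibition of at least 50% at 8 µM in the primary screen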
Target sequence (O15151 whole entry, looked up): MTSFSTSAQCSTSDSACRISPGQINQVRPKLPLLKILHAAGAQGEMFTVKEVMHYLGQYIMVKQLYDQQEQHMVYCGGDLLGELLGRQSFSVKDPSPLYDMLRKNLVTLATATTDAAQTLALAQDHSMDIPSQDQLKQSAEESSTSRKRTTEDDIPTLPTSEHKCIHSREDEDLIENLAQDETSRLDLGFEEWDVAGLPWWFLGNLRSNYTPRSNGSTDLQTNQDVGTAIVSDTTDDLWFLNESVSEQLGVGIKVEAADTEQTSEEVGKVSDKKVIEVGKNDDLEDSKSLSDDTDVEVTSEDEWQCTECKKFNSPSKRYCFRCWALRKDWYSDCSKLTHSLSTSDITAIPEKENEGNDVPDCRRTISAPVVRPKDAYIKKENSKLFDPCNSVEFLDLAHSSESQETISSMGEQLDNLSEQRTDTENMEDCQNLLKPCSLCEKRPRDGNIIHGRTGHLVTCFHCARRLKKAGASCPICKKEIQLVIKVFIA
Target sequence (Q00987 whole entry, looked up): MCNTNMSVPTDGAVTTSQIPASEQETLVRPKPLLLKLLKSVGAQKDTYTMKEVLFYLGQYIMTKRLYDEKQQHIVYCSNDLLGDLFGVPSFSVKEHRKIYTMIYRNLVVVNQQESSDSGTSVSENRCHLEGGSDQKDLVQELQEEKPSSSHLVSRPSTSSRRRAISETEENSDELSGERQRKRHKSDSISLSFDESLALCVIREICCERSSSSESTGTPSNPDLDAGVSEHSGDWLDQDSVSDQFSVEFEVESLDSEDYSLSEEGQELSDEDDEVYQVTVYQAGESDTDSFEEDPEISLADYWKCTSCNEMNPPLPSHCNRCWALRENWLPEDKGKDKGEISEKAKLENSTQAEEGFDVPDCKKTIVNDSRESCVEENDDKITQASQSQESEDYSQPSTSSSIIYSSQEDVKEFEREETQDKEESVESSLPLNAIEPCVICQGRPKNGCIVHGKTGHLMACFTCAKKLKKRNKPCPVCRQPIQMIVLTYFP
Mdm2-MdmX conf = human Mdm2/MdmX binding inhibition, confirmed. shares compounds with Mdm2-MdmX inh. luminescent assay. inhibition, % at 8 µM. 10,000 compounds, 55% hits. AID 489028; in the data active = inhibition above about 40%
Full FLuc ctr = inhibits full-length luciferase, flagging false Mdm2/MdmX hits; shares compounds with Mdm2-MdmX inh; SaOS-2 full-length luciferase counterscreen, luminescence; inhibition, % at 8 µM; 6,200 compounds, 77% hits; AID 504607;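 active = mean inhibition at 8 µM reaching about 37%, which flags the compound as non-specific, limit read from the data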;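 note: p53-null SaOS-2 cells with luciferase driven by a doxycycline-inducible promoter; compound on cells about two nights before reading with doxycycline added after day one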
* hit, by the source's call; ? = inconclusive; nt = no result given.

SMILES	Gli-Sufu antag	Shn3 inh set2	Jurkat NFkB inh	697 NFkB inh	Mdm2-MdmX inh	Mdm2-MdmX conf	Full FLuc ctr
CCOC(=O)C1(Cc2cccc(Cl)c2)CCCN(C(=O)c2cnn(CC)c2)C1 (centres undefined)	3.5	-44.1	-7.5	-4.4	-8.1	nt	nt
COc1ccc(/C=N/N=C2/NC(=O)C(c3ccccc3)(c3ccccc3)S2)cc1	5.5	-6.1	-6.2	14.0	61.4*	19.9	nt
Cc1ccc(C(C#N)=Cc2ccc3c(c2)OCO3)cc1	nt	-15.8	nt	nt	nt	nt	nt
Nc1nc(N)nc(-c2ccc(Cl)c(Cl)c2)n1	-114.1	-132.2	-71.4	-117.3	50.4*	35.2	nt
O=C(Oc1c(-c2ccccc2)c(=O)n2c3c(cccc13)CC2)c1cccc([N+](=O)[O-])c1	-4.4	-18.2	8.0	24.7	69.8*	74.8*	39.4*
COc1cc2c(cc1OC)CN(C(=O)/C=C/c1ccccc1[N+](=O)[O-])CC2	2.8	17.5	45.6	-13.3	60.6*	52.5*	86.3*
O=C(N/C(=C/c1ccc(Br)cc1)C(=O)N1CCCCC1)c1ccccc1F	-6.0	2.1	-8.0	-26.8	3.4	nt	nt
CCOC(=O)[C@H]1[C@H]2COc3ccc(C)cc3[C@@H]2N2C(=O)c3ccc(C)cc3NC(=O)[C@@]12C	-7.3	-4.6	9.6	21.9	15.3	nt	nt
O=[N+]([O-])c1c(Nc2cccc(O)c2)cc(Cl)c2nonc12	-1.8	?	16.2	-12.1	100.3*	99.7*	51.5*
FC(F)Sc1ccc(NC(=S)NC2CCCCC2)cc1	-20.8	-25.6	-65.9	-58.9	-74.7	nt	nt
COc1ccc(C(C)(O)c2nc(-c3cccc(C(C)C)c3)cs2)cc1 (centres undefined)	nt	7.2	nt	nt	nt	nt	nt
COC(=O)c1ccc(-n2c(CCC(=O)O)ccc2-c2ccccc2)cc1	-15.1	9.5	-5.6	-1.7	4.5	nt	nt
O=C(Nc1nc2cc3c(cc2s1)OCO3)C1=COCCO1	-38.3	72.6	-11.7	-184.5	51.9*	28.1	nt
COc1ccc(-c2csc(NC(CO)c3nc4ccccc4n3Cc3ccc(C)cc3)n2)cc1 (centres undefined)	1.1	3.1	5.8	-14.8	1.6	nt	nt
O=C(N/N=C/c1ccccc1)c1cccc2ccccc12	-9.4	-18.5	10.6	0.4	-13.8	nt	nt
COc1ccc(N2CCN(S(=O)(=O)c3cc(-c4cc(C)no4)ccc3C(C)C)CC2)cc1	10.8	23.7	22.8	-72.6	50.6*	36.6	nt
O=C1/C(=C/c2ccccc2)NC(=S)N1C(c1ccccc1)c1ccccc1	-4.5	-4.7	10.7	1.4	50.9*	59.3*	61.1*
CCOC(=O)c1c(C)[nH]c(C(=O)COC(=O)c2ccccc2NC(=O)c2ccco2)c1C	12.4	11.4	-4.5	-6.5	63.4*	16.4	nt
Cc1ccc2c(c1)N(C(=O)CCC(=O)NCCCN1CCN(C)CC1)CC(C)O2 (centres undefined)	1.5	11.2	-8.7	-10.0	10.4	nt	nt
O/N=C(\c1ccccc1)C(O)c1ccccc1 (centres undefined)	13.9	-28.0	9.1	8.7	21.6	nt	nt
CC(C)(C)c1ccc(-n2nc(C#N)c(Cl)cc2=O)cc1	-1.7	97.9*	39.7	13.0	100.3*	100.2*	0.9
Cc1ccc2cc(/C=N/NC(=O)[C@H]3C[C@@H]3c3ccccc3)c(Cl)nc2c1	0.8	-3.0	9.1	0.6	6.0	nt	nt
COc1ccc(-c2noc(CNC(=O)c3ccoc3C)n2)cc1	-4.3	1.2	-5.8	4.9	-12.8	nt	nt
Cc1cc(C)n(-c2nc(SCCN(C)C)c3c4c(sc3n2)CCCC4)n1	1.4	52.9	3.2	-34.4	92.2*	60.3*	71.9*
N/C(Cn1cncn1)=N\OC(=O)c1ccc(Cl)cc1	24.5	-10.2	-2.5	3.6	51.0*	-6.0	nt
COCCNC(=O)C1(C)CCN(C(=O)c2ccc(C(F)(F)F)nc2C)C1 (centres undefined)	nt	14.2	nt	nt	nt	nt	nt
COc1ccc(-c2cc(C)no2)cc1S(=O)(=O)N1CCN(c2cccc(C)c2)C(C)C1 (centres undefined)	10.6	71.4	34.1	-60.1	52.9*	45.0*	61.4*
Nc1cc(OCC(F)(F)F)cc([N+](=O)[O-])c1	-2.9	-4.6	0.9	-12.5	-20.0	nt	nt
